Assay results reported in PubChem BioAssay (NCI).
About 79,000 compounds went through this panel and 15% of them were active in at least one assay; those are over-represented in the sample as a whole. Unmarked numbers belong to inactive results. Activity calls are given as the source filed them. No stated cut-off is given here; in the data, active means growth inhibition above about 70%; inactive means the rest. Where a SMILES comes first, the peptide text is derived from it. [ ]: non-standard residue; d: D form. Nva = CCC[CH](N)C(=O)O

Experiment: NCI Yeast Anticancer Drug Screen. Data for the rad50 strain (AID 155);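 further: 0% = growth of vehicle-only cultures of the same strain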
Settings: S. cerevisiae rad50 strain growth inhibition; at 50.0 µM (retest, dose inferred, filed as 5.0); hits give high values
Summary of the method: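 Genetically altered yeast (DNA repair pathway); compound treatment; growth inhibition vs vehicle ctrl.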

Which growth inhibition does the source give for `O=[N+]([O-])c1ccc(-c2ccc(-c3csc(Nc4ccccc4)n3)o2)cc1` here?
The growth inhibition was 96% (active).

For `C1=C(C2=C[P+](c3ccccc3)(c3ccccc3)C=C(c3ccccc3)O2)OC(c2ccccc2)=C[P+]1(c1ccccc1)c1ccccc1`, which growth inhibition is on record?
Its growth inhibition is 15%.

Which growth inhibition does the source give for `Cc1ccc(C2C(O)=C(c3ccccc3)Sc3ccc(C)cc32)cc1` (stereo not given) here?
Its growth inhibition is 33%.

Which growth inhibition does the source give for `CCc1n[nH]c(CC)c1CCCCCCOc1ccc(OC)cc1Cl` here?
Its growth inhibition is 60%.

With `C=C1CC[C@H]2C(C)=CC[C@@H]3[C@H](OC(=O)[C@H]3CN3CCN(c4ccc(C)c([N+](=O)[O-])c4)CC3)[C@@H]12` as the compound, how does the growth inhibition read?
The growth inhibition was 65%.

With `C(CCCCCN1CCCCC1)CCCCN1CCCCC1` as the compound, how does the growth inhibition read?
Its growth inhibition is -9%.

With `CN(Cc1cnc2nc(N)nc(N)c2n1)c1ccc(C(=O)NC(CCC(=O)O)C(=O)O)cc1C(F)(F)F` (stereo not given) as the compound, how does the growth inhibition read?
Its growth inhibition is 76% (active).

Which growth inhibition does the source give for `CC(C(=O)O)C(N)C(=O)O` (stereo not given) here?
The growth inhibition was 4%.

Which growth inhibition does the source give for `CCCCCCCCCCN(CCCCCCCCCC)C1CC(OC2CC(O)(C(O)CO)Cc3c(O)c4c(c(O)c32)C(=O)c2c(OC)cccc2C4=O)OC(C)C1O` (stereo not given) here?
Its growth inhibition is 87% (active).

Which growth inhibition does the source give for `COc1ccc(OCC(O)CN2CCN(c3cccc(Cl)c3)CC2)cc1` (stereo not given) here?
Its growth inhibition is -3%.

For `O=C(O)c1ccccc1C(=O)c1ccc2c(c1)Cc1ccccc1-2`, which growth inhibition is on record?
The growth inhibition was 9%.

Which growth inhibition does the source give for `Cc1cc(C2c3ccccc3-c3ccccc32)cc(C)c1O` here?
The growth inhibition was 7%.

Which growth inhibition does the source give for `CC(C)(C)c1cc(Cl)c(O)c(Cc2cc(C(C)(C)C)cc(Cl)c2O)c1` here?
Its growth inhibition is 67%.

Which growth inhibition does the source give for `COc1cccc(/C=C/C(C)=O)c1OC` here?
The growth inhibition was 35%.

With `Cc1nc2c(cnn2C)cc1CCc1ccccc1` as the compound, how does the growth inhibition read?
Its growth inhibition is 16%.

For `O=C1C(C(O)(C(F)(F)Cl)C(F)(F)Cl)CCCC1C(O)(C(F)(F)Cl)C(F)(F)Cl` (stereo not given), which growth inhibition is on record?
The growth inhibition was 99% (active).

With `C=CCNCCC1CCCCCC1` as the compound, how does the growth inhibition read?
The growth inhibition was 97% (active).

Which growth inhibition does the source give for `CCCC(N)C(=O)NC(C(=O)O)C(C)C` (stereo not given) (H-[Nva]-Val-OH; configuration not given here) here?
The growth inhibition was -11%.

For `Cc1cc(N)c2cc(NC(=O)Nc3ccc4nc(C)cc(N)c4c3)ccc2n1`, which growth inhibition is on record?
Its growth inhibition is 100% (active).

For `COc1ccc(N=Cc2ccccc2O)cc1`, which growth inhibition is on record?
Its growth inhibition is -57%.

With `Cc1cc(Br)c2ccccc2c1N` as the compound, how does the growth inhibition read?
The growth inhibition was 69%.

For `c1ccc(-c2cc(Nc3ccc4c(c3)OCO4)c3cc(C4CCCCC4)ccc3n2)cc1`, which growth inhibition is on record?
The growth inhibition was 95% (active).

With `CCCCCCCCc1cc[n+](C2=C([O-])c3ccccc3C(=O)C2=O)cc1` as the compound, how does the growth inhibition read?
The growth inhibition was 97% (active).

Which growth inhibition does the source give for `CCCCCCCCCCCc1nnc(N)o1` here?
The growth inhibition was 91% (active).

Which growth inhibition does the source give for `O=C1OC(OCC#CCOC2OC(=O)C(Cl)=C2Cl)C(Cl)=C1Cl` (stereo not given) here?
The growth inhibition was 99% (active).

For `O=S(=O)(O)CC[S][Sn]([S]CCS(=O)(=O)O)([c]1ccccc1)[c]1ccccc1` (tested in a mixture with another compound), which growth inhibition is on record?
The growth inhibition was 98% (active).

With `CC(C)NC(=O)OCCS(=O)c1c(Cl)c(Cl)nn1C` (stereo not given) as the compound, how does the growth inhibition read?
Its growth inhibition is 62%.

Which growth inhibition does the source give for `CN1N=C2c3ccccc3CC[C@H]2C1c1cccc(O)c1` (stereo not given in full) here?
The growth inhibition was 65%.

For `O=C1CSC(=S)N1/N=C/c1ccc(Cl)c([N+](=O)[O-])c1`, which growth inhibition is on record?
The growth inhibition was 86% (active).

For `O=C(O)CCCCCCCCC(=O)CCl`, which growth inhibition is on record?
Its growth inhibition is 97% (active).

With `O=C(NC1CCN(Cc2ccccc2)CC1)c1ccccc1I` as the compound, how does the growth inhibition read?
The growth inhibition was 73% (active).

Which growth inhibition does the source give for `Cc1ccc(Nc2nc3c(s2)C(=O)c2ccccc2C3=O)cc1` here?
The growth inhibition was 97% (active).

Which growth inhibition does the source give for `O=C(/C=C/c1ccccc1)c1cc2c(cc1O)OCO2` here?
The growth inhibition was 17%.

For `O=[N+]([O-])c1ccc(Sc2ccc([N+](=O)[O-])o2)o1`, which growth inhibition is on record?
The growth inhibition was 99% (active).

Which growth inhibition does the source give for `CCCCCCCCN(CCCCCCCC)CC(O)c1cc(OCC)nc2ccccc12` (stereo not given) here?
Its growth inhibition is 96% (active).

Which growth inhibition does the source give for `CC(O)CCc1nc2ccccc2[nH]1` (stereo not given) here?
Its growth inhibition is -4%.

With `CCCCCCCCCCCCCCCCSC(=NC)NC` as the compound, how does the growth inhibition read?
The growth inhibition was 99% (active).

Which growth inhibition does the source give for `O=C(O)CCC(O)=C1S(=O)(=O)OCCOS1(=O)=O` here?
The growth inhibition was 16%.

Which growth inhibition does the source give for `CCCCCCCCCCCCCCCCN` here?
Its growth inhibition is 97% (active).

For `COC1=C(Br)C(=O)N/C1=C(\OC)c1ccccc1`, which growth inhibition is on record?
Its growth inhibition is 9%.

Same assay, conditions: S. cerevisiae rad50 strain growth inhibition; at 50.0 µM; hits give high values

For `O=[N+]([O-])c1ccc(-c2ccc(-c3csc(Nc4ccccc4)n3)o2)cc1`, which growth inhibition is on record?
The growth inhibition was 93.2% (active).

For `C1=C(C2=C[P+](c3ccccc3)(c3ccccc3)C=C(c3ccccc3)O2)OC(c2ccccc2)=C[P+]1(c1ccccc1)c1ccccc1`, which growth inhibition is on record?
Its growth inhibition is -10.1%.

With `Cc1ccc(C2C(O)=C(c3ccccc3)Sc3ccc(C)cc32)cc1` (stereo not given) as the compound, how does the growth inhibition read?
The growth inhibition was 35.6%.

Which growth inhibition does the source give for `CCc1n[nH]c(CC)c1CCCCCCOc1ccc(OC)cc1Cl` here?
Its growth inhibition is 83.8% (active).

Which growth inhibition does the source give for `C=C1CC[C@H]2C(C)=CC[C@@H]3[C@H](OC(=O)[C@H]3CN3CCN(c4ccc(C)c([N+](=O)[O-])c4)CC3)[C@@H]12` here?
Its growth inhibition is 69%.

For `C(CCCCCN1CCCCC1)CCCCN1CCCCC1`, which growth inhibition is on record?
Its growth inhibition is -2.7%.

For `CN(Cc1cnc2nc(N)nc(N)c2n1)c1ccc(C(=O)NC(CCC(=O)O)C(=O)O)cc1C(F)(F)F` (stereo not given), which growth inhibition is on record?
Its growth inhibition is 72.7% (active).

With `CC(C(=O)O)C(N)C(=O)O` (stereo not given) as the compound, how does the growth inhibition read?
The growth inhibition was 99.5% (active).

For `CCCCCCCCCCN(CCCCCCCCCC)C1CC(OC2CC(O)(C(O)CO)Cc3c(O)c4c(c(O)c32)C(=O)c2c(OC)cccc2C4=O)OC(C)C1O` (stereo not given), which growth inhibition is on record?
The growth inhibition was 43.5%.

Which growth inhibition does the source give for `COc1ccc(OCC(O)CN2CCN(c3cccc(Cl)c3)CC2)cc1` (stereo not given) here?
The growth inhibition was 72.5% (active).

For `O=C(O)c1ccccc1C(=O)c1ccc2c(c1)Cc1ccccc1-2`, which growth inhibition is on record?
Its growth inhibition is 68.6%.

With `Cc1cc(C2c3ccccc3-c3ccccc32)cc(C)c1O` as the compound, how does the growth inhibition read?
The growth inhibition was 98.3% (active).

Which growth inhibition does the source give for `CC(C)(C)c1cc(Cl)c(O)c(Cc2cc(C(C)(C)C)cc(Cl)c2O)c1` here?
The growth inhibition was 67%.

For `COc1cccc(/C=C/C(C)=O)c1OC`, which growth inhibition is on record?
The growth inhibition was 76% (active).

With `Cc1nc2c(cnn2C)cc1CCc1ccccc1` as the compound, how does the growth inhibition read?
The growth inhibition was 14.7%.

Which growth inhibition does the source give for `O=C1C(C(O)(C(F)(F)Cl)C(F)(F)Cl)CCCC1C(O)(C(F)(F)Cl)C(F)(F)Cl` (stereo not given) here?
The growth inhibition was 99.7% (active).

With `C=CCNCCC1CCCCCC1` as the compound, how does the growth inhibition read?
The growth inhibition was 96.6% (active).

Which growth inhibition does the source give for `CCCC(N)C(=O)NC(C(=O)O)C(C)C` (stereo not given) (H-[Nva]-Val-OH; configuration not given here) here?
Its growth inhibition is 38.1%.

Which growth inhibition does the source give for `Cc1cc(N)c2cc(NC(=O)Nc3ccc4nc(C)cc(N)c4c3)ccc2n1` here?
The growth inhibition was 99% (active).

Which growth inhibition does the source give for `COc1ccc(N=Cc2ccccc2O)cc1` here?
Its growth inhibition is 8.1%.

With `Cc1cc(Br)c2ccccc2c1N` as the compound, how does the growth inhibition read?
Its growth inhibition is 88.3% (active).

With `c1ccc(-c2cc(Nc3ccc4c(c3)OCO4)c3cc(C4CCCCC4)ccc3n2)cc1` as the compound, how does the growth inhibition read?
The growth inhibition was 79% (active).

For `CCCCCCCCc1cc[n+](C2=C([O-])c3ccccc3C(=O)C2=O)cc1`, which growth inhibition is on record?
The growth inhibition was 98.8% (active).

For `CCCCCCCCCCCc1nnc(N)o1`, which growth inhibition is on record?
The growth inhibition was 96.7% (active).

With `O=C1OC(OCC#CCOC2OC(=O)C(Cl)=C2Cl)C(Cl)=C1Cl` (stereo not given) as the compound, how does the growth inhibition read?
The growth inhibition was 99.4% (active).

Which growth inhibition does the source give for `O=S(=O)(O)CC[S][Sn]([S]CCS(=O)(=O)O)([c]1ccccc1)[c]1ccccc1` (tested in a mixture with another compound) here?
The growth inhibition was 71.9% (active).

Which growth inhibition does the source give for `CC(C)NC(=O)OCCS(=O)c1c(Cl)c(Cl)nn1C` (stereo not given) here?
Its growth inhibition is 98.8% (active).

Which growth inhibition does the source give for `CN1N=C2c3ccccc3CC[C@H]2C1c1cccc(O)c1` (stereo not given in full) here?
The growth inhibition was 52.7%.

Which growth inhibition does the source give for `O=C1CSC(=S)N1/N=C/c1ccc(Cl)c([N+](=O)[O-])c1` here?
The growth inhibition was 63.8%.

With `O=C(O)CCCCCCCCC(=O)CCl` as the compound, how does the growth inhibition read?
Its growth inhibition is 98.8% (active).

Which growth inhibition does the source give for `O=C(NC1CCN(Cc2ccccc2)CC1)c1ccccc1I` here?
The growth inhibition was 74.3% (active).

For `Cc1ccc(Nc2nc3c(s2)C(=O)c2ccccc2C3=O)cc1`, which growth inhibition is on record?
Its growth inhibition is 98.2% (active).

Which growth inhibition does the source give for `O=C(/C=C/c1ccccc1)c1cc2c(cc1O)OCO2` here?
The growth inhibition was 29.6%.

With `O=[N+]([O-])c1ccc(Sc2ccc([N+](=O)[O-])o2)o1` as the compound, how does the growth inhibition read?
The growth inhibition was 99.2% (active).

For `CCCCCCCCN(CCCCCCCC)CC(O)c1cc(OCC)nc2ccccc12` (stereo not given), which growth inhibition is on record?
The growth inhibition was 97.8% (active).

For `CC(O)CCc1nc2ccccc2[nH]1` (stereo not given), which growth inhibition is on record?
Its growth inhibition is 17.3%.

For `CCCCCCCCCCCCCCCCSC(=NC)NC`, which growth inhibition is on record?
Its growth inhibition is 99.4% (active).

Which growth inhibition does the source give for `O=C(O)CCC(O)=C1S(=O)(=O)OCCOS1(=O)=O` here?
Its growth inhibition is 36%.

Which growth inhibition does the source give for `CCCCCCCCCCCCCCCCN` here?
Its growth inhibition is 99% (active).

With `COC1=C(Br)C(=O)N/C1=C(\OC)c1ccccc1` as the compound, how does the growth inhibition read?
Its growth inhibition is 11.3%.
